Measurements from PubChem BioAssay AID2284102 (EPA ToxCast).
Records with an inconclusive call do not appear. Activity calls are given as the source filed them. How the source made its calls: active means hit-call score of the fitted dose curve at least 0.9, where 1 is the maximum; inconclusive means response in the unintended direction; inactive means score below 0.9.

Each molecule was assayed against Tyrosine-protein kinase Lyn (Homo sapiens) (UniProt P07948) (assay: ERF_FR_ENZ_hLYN: Eurofins (ERF) Enzymatic Radiometric [Km ATP] KinaseProfiler LeadHunter Assay for human LYN Tyrosine Kinase).
Chain of Tyrosine-protein kinase Lyn (Homo sapiens) (P07948 whole entry, looked up): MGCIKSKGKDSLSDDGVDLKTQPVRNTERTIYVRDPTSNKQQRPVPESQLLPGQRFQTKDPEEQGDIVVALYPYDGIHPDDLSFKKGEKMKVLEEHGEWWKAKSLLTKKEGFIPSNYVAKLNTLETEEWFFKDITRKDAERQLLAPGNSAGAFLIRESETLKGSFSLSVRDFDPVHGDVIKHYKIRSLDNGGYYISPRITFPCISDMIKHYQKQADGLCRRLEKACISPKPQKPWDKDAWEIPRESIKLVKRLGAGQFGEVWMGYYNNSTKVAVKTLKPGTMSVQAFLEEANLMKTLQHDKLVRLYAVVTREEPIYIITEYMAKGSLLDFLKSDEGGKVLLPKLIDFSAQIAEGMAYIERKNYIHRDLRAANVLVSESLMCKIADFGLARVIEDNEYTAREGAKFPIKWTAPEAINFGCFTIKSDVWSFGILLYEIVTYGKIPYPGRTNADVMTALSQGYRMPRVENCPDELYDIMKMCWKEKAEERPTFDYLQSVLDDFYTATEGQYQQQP
Experimental: ERF_FR_ENZ_hLYN is a biochemical, single-readout assay that uses extracted gene-proteins in a cell-free assay. Measurements were taken 0.5 hour after chemical dosing in a 96-well plate. See LYN (B) Human TK Kinase Enzymatic HTRF Assay [Km ATP], Cerep.ERF_FR_ENZ_hLYN is an assay component calculated from the ERF_FR_ENZ_hLYN assay. It is designed to measure enzyme activity using a type of enzyme reporter as detected by fluorescence intensity with HTRF technology.Data from the assay component ERF_FR_ENZ_hLYN was analyzed at the assay endpoint, ERF_FR_ENZ_hLYN, in the positive analysis fitting direction relative to DMSO as the negative control and baseline of activity. Using a type of enzyme reporter, loss-of-signal activity can be used to understand changes in enzymatic activity as they relate to gene LYN. To generalize the intended target to other relatable targets, this assay endpoint is annotated to the kinase intended target family, where the subfamily is non-receptor tyrosine kinase.
Lyn (h) is incubated with 50 mM Tris pH 7.5, 0.1 mM EGTA, 0.1 mM Na3VO4, 0.1% […], 0.1 mg/mL poly(Glu, Tyr) 4:1, 10 mM MgAcetate and [gamma-33P]-ATP (specific activity and concentration as required). The reaction is initiated by the addition of the Mg/ATP mix. After incubation for 40 minutes at room temperature, the reaction is stopped by the addition of phosphoric acid to a concentration of 0.5%. An aliquot of the reaction is then spotted onto a filter and washed four times for 4 minutes in 0.425% phosphoric acid and once in methanol prior to drying and scintillation counting.Compound should be supplied in 100% DMSO.We require a stock solution at a concentration of at least 50x higher than the Final Assay Concentration of your cpd. A 10mM stock is also acceptable.When ordering fewer than 60 kinase assays, we need 120uL of 50x concentrated stock. For more than 60 assays, we need 420 uL of 50xcc stock. Please apply the conversion if you provide 10mM stock solution or compounds in powder form (pre-weighed is required) From 50 cpds supplied as solids, the TAT will be extended.

AC50, active:
O=C(/C=C/c1ccc(O)cc1)CC(=O)/C=C/c1ccc(O)cc1 2600 nM
COc1cc(CCC(=O)CC(=O)CCc2ccc(O)c(OC)c2)ccc1O 2360 nM
COc1cc(/C=C/C(=O)CC(=O)/C=C/c2ccc(O)c(OC)c2)ccc1O 24.6 nM
